Assay [1] can be described thus: Viability qHTS for spleen associated tyrosine kinase inhibitor (SYKi) naive MV4-11 cells (AID 1963823). Further: nearly all actives have a fitted effect of over 40% in size. In short, it runs like this:
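Viability of MV4-11 AML cells lacking prior SYK inhibitor exposure is scored by CellTiter-Glo luminescence following 72 hr compound incubation at 37 C, 5% CO2, seeded at 500 cells per well.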
For orientation: In qHTS, concentration-response curves come from the screen itself.

Assay [2] is described as follows: Viability qHTS for spleen associated tyrosine kinase inhibitor (SYKi) drug resistant MV4-11 cells (AID 1963824). Further: nearly all actives have a fitted effect of over 35% in size. Summed up:
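CellTiter-Glo luminescence, read 10 min after reagent addition, reports viability after a 72 hr compound exposure. Cells are an MV4-11 line made resistant to SYK inhibition, seeded at 500 per well onto compound-containing plates.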

Inconclusive results are not listed. A number with no mark means an inactive call. Calls of active or inactive are those of the source. The call rests on the fitted dose curve; in most records, active means well fitted cell-killing curve with a large enough effect; inconclusive means small, poorly fitted or top-dose-only effect, or effect the other way; inactive means no such curve, though single readings can be large or run the other way.
Potency means the concentration at half of the fitted maximal effect.

On to `CC(C)(F)CC(NC(c1ccc(-c2ccc(S(C)(=O)=O)cc2)cc1)C(F)(F)F)C(=O)NC1(C#N)CC1` (stereo unspecified), for which, in assay [1], the Potency entry was “inactive”. In assay [2], the Potency was 3660 nM (active).

As for `C[C@@H]1O[C@@H](OC[C@H]2O[C@@H](Oc3cc(O)cc4c3C(=O)C(O)(Cc3ccc(O)cc3)O4)[C@H](O)[C@@H](O)[C@@H]2O)[C@H](O)[C@H](O)[C@H]1O` (stereo partly specified), the Potency result in assay [1] and in assay [2] was “inactive” throughout.

On to `CNS(=O)(=O)c1ccccc1Nc1nc(Nc2ccc(N3CCN(C)CC3)cc2OC)ncc1Br`, for which the Potency is 18.4 nM (active) in assay [1] and 32.6 nM (active) in assay [2].

Turning to `N#C/C(=C1\Nc2ccccc2S1)c1ccnc(NCCc2cccnc2)n1`, the Potency in assay [1] and in assay [2] was 2310 nM (active) in each case.

For the compound `CC/C=C\CC1C(CC(=O)O)CCC1OC1OC(CO)C(O)C(O)C1O` (stereo unspecified), the Potency result in assay [1] and in assay [2] was “inactive” in each case.

For `C=C(C)C1CCC2(C(=O)OC3OC(COC4OC(CO)C(O)C(O)C4O)C(OC4OC(C)C(O)C(O)C4O)C(O)C3O)CCC3(C(=O)O)C(CCC4C5(C)CCC(=O)C(C)(C)C5CCC43C)C12` (stereo unspecified), the viability (% of control) in assay [1] is 84.8% [at 9.25 µM]. Besides, the viability, % of control in assay [2] is 91.7% [at 9.25 µM].

Consider `COc1cc2ncnc(Sc3nnc(C)s3)c2cc1OC`, for which the figures for the Potency in assay [1] and in assay [2] were 820 nM (active) and 1160 nM (active), respectively.

Turning to `C[C@@H]1CC[C@]2(C(=O)O)CC[C@]3(C(=O)O)C(=CCC4[C@@]5(C)CC[C@H](O[C@@H]6O[C@@H](C)[C@H](O[C@@H]7O[C@H](CO)[C@@H](O)[C@H](O)[C@H]7O)[C@@H](O)[C@H]6O)C(C)(C)C5CC[C@]43C)C2[C@H]1C` (stereo partly specified), the Potency entry in assay [1] and in assay [2] was “inactive” throughout.

With `CC(=O)N[C@H](Cc1ccc2ccccc2c1)C(=O)N[C@H](Cc1ccc(Cl)cc1)C(=O)N[C@H](Cc1cccnc1)C(=O)N[C@@H](CO)C(=O)N[C@@H](Cc1ccc(O)cc1)C(=O)N[C@H](CCCNC(N)=O)C(=O)N[C@@H](CC(C)C)C(=O)N[C@@H](CCCN=C(N)N)C(=O)N1CCC[C@H]1C(=O)N[C@H](C)C(N)=O`, the Potency result in assay [1] and in assay [2] was “inactive” throughout.

In the case of `C/C1=C\[C@H]2OC(=O)[C@@H](C)[C@@H]2CC/C(C(=O)O)=C/CC1`, the Potency result in assay [1] and in assay [2] was “inactive” each time.

`CC(Sc1nc2c(cnn2-c2cccc(Cl)c2)c(=O)[nH]1)C(N)=O` (stereo unspecified): the Potency result in assay [1] and in assay [2] was “inactive” in each case.

In the case of `COc1ccc2cc(C(C)C(=O)Oc3ccc(C(N)=S)cc3)ccc2c1` (stereo unspecified), the Potency entry in assay [1] and in assay [2] was “inactive” in each case.

Take `C[C@]12CC[C@@H]3c4ccc(O[C@@H]5O[C@H](C(=O)O)[C@@H](O)[C@H](O)[C@H]5O)cc4CC[C@H]3[C@@H]1CCC2=O`: the Potency result in assay [1] and in assay [2] was “inactive” each time.

For the compound `CCC(C)CC(=O)OC1C(=O)C(CO)=CC(O)C1C(C)C` (stereo unspecified), the Potency in assay [1] and in assay [2] was 2590 nM (active) in each case.

Consider `O=C(/C=C/c1ccc(O)c(O)c1)OCc1ccccc1O[C@@H]1O[C@H](CO)[C@@H](O)[C@H](O)[C@H]1O`, for which the Potency result in assay [1] and in assay [2] was “inactive” in each case.

On to `C=C1CC[C@@H]2[C@](C)(CO)[C@H](O)CC[C@@]2(C)[C@@H]1CC(O)C1=CCOC1=O` (stereo partly specified), for which the values for the Potency in assay [1] and in assay [2] were 9040 nM (active) and 4530 nM (active), respectively.

Take `COc1ccc(C[C@H](C)NC[C@@H](O)c2ccc(O)c(NC=O)c2)cc1`: the Potency result in assay [1] and in assay [2] was “inactive” each time.

Consider `CC(=O)OC[C@@]12[C@H](O)C[C@]3(C)C(=CCC4[C@@]5(C)CC[C@H](O[C@@H]6O[C@H](C(=O)O)[C@@H](O[C@@H]7O[C@H](CO)[C@@H](O)[C@H](O)[C@H]7O)[C@H](O)[C@H]6O[C@@H]6O[C@H](CO)[C@@H](O)[C@H](O)[C@H]6O)[C@](C)(CO)C5CC[C@]43C)[C@@H]1CC(C)(C)[C@@H](OC(C)=O)[C@@H]2O` (stereo partly specified), for which the viability (% of control) in assay [1] is 96.3% [at 9.25 µM]. For the same compound, in assay [2], the viability, % of control is 95.8% [at 9.25 µM].

For the compound `CC1=CC(=O)CC(C)(C)C1/C=C/C(C)O[C@@H]1O[C@H](CO)[C@@H](O)[C@H](O)[C@H]1O[C@@H]1OC[C@](O)(CO)[C@H]1O` (stereo partly specified), the Potency entry in assay [1] and in assay [2] was “inactive” throughout.

Consider `CCC[C@@H]1C[C@@H](C(=O)N[C@@H]([C@H]2O[C@H](SC)[C@H](OP(=O)(O)O)[C@@H](O)[C@H]2O)[C@H](C)Cl)N(C)C1`, for which the Potency entry in assay [1] and in assay [2] was “inactive” each time.

With `Cc1ncc(CCCN(C)C)cc1Nc1ncc2c(n1)-c1ccc(C(F)(F)F)cc1NC(=S)C2`, the Potency in assay [1] was 51.7 nM (active); in assay [2] it was 20.6 nM (active).

`COc1ccc2c(c1)O[C@H](O[C@@H]1O[C@H](CO)[C@@H](O)[C@H](O)[C@H]1O)C(=O)N2`: the Potency result in assay [1] and in assay [2] was “inactive” throughout.

As for `OC[C@@]1(O)CO[C@H](OC[C@H]2O[C@@H](OCCc3ccccc3)[C@H](O)[C@@H](O)[C@@H]2O)[C@@H]1O`, the Potency result in assay [1] and in assay [2] was “inactive” throughout.

The values above are taken from PubChem BioAssay (NCATS).
